Growth data for 40 compounds are collected here from PubChem BioAssay (NCI).

Compounds without any hit were thinned out: in the full panel of roughly 83,000, 20% have a hit.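 Note: values are percent growth. 100 is the growth of untreated cells, values between 100 and 0 indicate rising inhibition; between -100 and 0 indicates cell death.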 A number with no mark means an inactive call. The source made the active and inactive calls.

This experiment relates to PC-3 prostate. The experiment in a line: NCI-60 one-dose screen, 48 h (100 = growth as untreated, 0 = no growth, -100 = all killed). Conditions: 10 µM unless noted. As for the experimental part: Growth inhibition of the PC-3 human tumor cell line is measured as a screen for anti-cancer activity. Cells are grown in 96 well plates and exposed to the test compound for 48 hours. Compounds are tested at a single concentration, which is 10^-5 M for most compounds. The reported endpoint is percent growth (GI% or GIPRCNT), where numbers from 0 - 100% represent growth inhibition, and numbers from -100% - 0 represent cell death. For example, a value of 40 represents 60% growth inhibition. A value of 0 means no net growth occurred over the course of the experiment. A value of -40 indicates 40% of cells at the beginning of the experiment died by the end of the experiment. A value of -100 means all cells are dead at the end of the experiment.
NCI-60 Human Tumor Cell Lines Screen was performed using the standard one-dose NCI protocol, which is described in more detail at https://dtp.cancer.gov/discovery_development/nci-60/default.htm.
Compounds with GIPRCNT values below 10 were considered active. Activity score was based on GIPRCNT using the following formula: […]
Score is 0 for GIPRCNT values of 100 or above, 50 for GIPRCNT values of 0, and 100 for GIPRCNT values of -100.
For `COc1ccc2nc(Cl)c(/C=C/C(=O)c3ccc(NC(=O)CSc4nnc(-c5ccc(Cl)c(Cl)c5)n4-c4ccccc4)cc3)cc2c1`, the growth was 72.5%.

In the case of `CCOC(=O)c1c(NC(=O)c2ccc(OC)cc2)sc2c(CN(C)C)c(O)ccc12`, the growth is 78.9%.

Consider `CCCCCCCCn1ccc2cc(NC(=O)Cn3cc(CN4CCOCC4)nn3)ccc21`, for which the growth was 75.2%.

As for `Cn1c(/C=C/[N+](=O)[O-])cc2ccccc21`, the growth is 7.59% (active).

As to `CN1CCN(CCOc2ccc(-c3cnc4c(-c5ccc(C(F)(F)F)cc5)cnn4c3)cc2)CC1`, the growth is 28.3%.

For `Nc1c(C(=O)Nc2cccc3ncccc23)sc2nc3c(cc12)C(=O)CCC3`, the growth is 35.1%.

In the case of `N=C(N)c1ccc(-c2ccc(-c3ccc(Cl)cc3Cl)s2)cc1F`, the growth was -14.1% (active).

As for `CCOC(=O)Cn1c(=O)c2c3ccccc3n(C)c2n2nnc(-c3ccccc3)c12`, the growth was 76.1%.

Take `C=C1C(=O)O[C@H]2[C@H]1CC/C(Cn1cc(-c3cc(C(F)(F)F)cc(C(F)(F)F)c3)nn1)=C\CC[C@@]1(C)O[C@@H]21`: the growth is -81% (active).

With `Nc1c(C(=O)Nc2ccncc2)sc2nc3c(cc12)CCCCC3`, the growth was 83.8%.

In the case of `O=C(O)c1cccc(N/C=C/C(=O)c2cc3cc(Br)ccc3oc2=O)c1`, the growth was 93.8%.

Take `CCCCNC1=C(OCC)C(=O)c2ccccc2C1=O`: the growth was 94.4%.

In the case of `CN1CCN(c2ccc(NC(=O)c3cncnc3Nc3ccc4c(ccn4Cc4cccc(F)c4)c3)cc2)CC1`, the growth was 66.2%.

Regarding `C[C@H]1[C@H](C)CC[C@]2(C(=O)O)CC[C@]3(C)C(=CC[C@@H]4[C@@]5(C)C[C@@H](Cc6cn([C@@H]7O[C@H](CO)[C@@H](O)[C@H](O)[C@H]7O)nn6)[C@H](O)C(C)(C)[C@@H]5CC[C@]43C)[C@H]12`, the growth is 89.8%.

With `O=c1nc(Nc2nc3ccccc3s2)[nH]c(=O)c2ccccc12`, the growth was 105%.

With `COC(=O)c1c2c(c(C)[n+]([O-])c1C)C(=O)C=CC2=O`, the growth was 3.6% (active).

As to `O=C1OCC2=C1C(c1cccc(C(F)(F)F)c1)c1cc3c(cc1N2CCO)OCO3` (stereo not given), the growth is 25.9%.

`COc1cc(C(=O)/C=C/c2ccc(N3CCN(C)CC3)cc2)cc(OC)c1OC`: the growth was 99.3%.

In the case of `Cn1c(O)c(C(/C=C/c2ccccc2)=Nc2ccccc2N)c(=O)n(C)c1=O`, the growth was 77.7%.

With `O=C1NC(=O)c2c1c1c3ccccc3[nH]c1c1oc3cc(Br)ccc3c21`, the growth is 42.3%.

Turning to `CC(C)CN1CC(C(=O)Nc2ccc3c(c2)-c2ccccc2C3)CC1=O` (stereo not given), the growth was 57.1% [50 µM].

Turning to `Cc1cccc(NC(=O)CSc2nc3ccc([N+](=O)[O-])cc3[nH]2)c1`, the growth is 75.1%.

Consider `CCOc1ccc(NC(=O)c2cc(OC)c(OC)c(OC)c2)cc1`, for which the growth is 29.9%.

As for `O=C(O)c1cn(C2CC2)c2cc(N3CCN(C(=O)N/N=C/c4ccccc4)CC3)c(F)cc2c1=O`, the growth is 96%.

In the case of `CCNC(=O)Oc1ccc(/C(=C(/C)Cc2ccc(OC)cc2)c2ccc(OCCN3CCCCCC3)cc2)cc1`, the growth was 63.8%.

Turning to `Cc1ccc(-c2nc(C(Cl)Cl)nc3cc(C)nn23)cc1`, the growth was 44.9%.

As for `Cc1ccc(/C=C(\C#N)C(=O)Nc2ncc(Cc3cc(Cl)ccc3Cl)s2)o1`, the growth was 38.8%.

In the case of `COc1ncc2cc1NS(=O)(=O)c1cccc(c1)C(=O)NCC1=CC=C(S1)c1ncnc3c1SC2=C3C`, the growth was -24.8% (active).

Consider `CCOC(=O)n1cc(-c2nonc2-c2cn(C)c3ccccc23)c2ccccc21`, for which the growth was 48.1%.

For `CC(C)(CO)N(CCO)CCO`, the growth is 91.4%.

On to `CCCCCCCCCCCCCCCCCCOc1ccccc1CC(=O)OCC[N+]1(C)CCOCC1`, for which the growth was 41.1%.

With `CCOC(=O)c1c(C)nc2c(c1N)CC(=O)N2Cc1cc(OC)c(OC)c(OC)c1`, the growth was 52.4%.

Turning to `O=C(Nc1ccccc1O)c1ccccc1Nc1ccnc(C(F)(F)F)c1`, the growth was 94.4%.

For `CC1(C)C2CC=C(/C=N/NC(=O)C3CCC(=O)N3)C1C2` (stereo not given), the growth was 102%.

Turning to `O=C(Cn1cc(CN2C(=O)c3ccccc3S2(=O)=O)nn1)Nc1cccc(Cl)c1`, the growth was 104%.

As to `CCOC(=O)CSc1nc2sc3c(c2c(=O)n1-c1ccc([N+](=O)[O-])cc1)CCCCC3`, the growth is 73.2%.

For `C=CCCC(=O)N1C=CC(=O)[C@H](O)[C@@H]1/C=C/c1ccccc1`, the growth was 51.2% [100 µM].

In the case of `CC1(C)O[C@H]2OC3CCC(=O)CC3(O)[C@H]2O1` (stereo not given in full), the growth is 82%.

For `COc1cc(-c2nc3occn3c2-c2ccnc(NCCCNS(=O)(=O)c3ccccc3)n2)ccc1F`, the growth was 22.2%.

Turning to `CCOC(=O)N1CCN(S(=O)(=O)c2oc(-c3ccc(Cl)cc3)nc2C#N)CC1`, the growth is 93%.
